Source: PubChem BioAssay (National Center for Advancing Translational Sciences (NCATS))
This is a sample that favours compounds with a hit; in the whole collection about 19% have one here.
IL-1B inflam inh: qHTS for Inhibitors of Inflammasome Signaling: IL-1-beta AlphaLISA Primary Screen. THP-1 LPS/ATP IL-1B secretion, AlphaLISA, 16 h; active compounds read low. activity change, % at 57.5 µM. 360,000 compounds, 4.7% hits. AID 743279, 2014; in the data active = activity change below about -50%; inconclusive = mostly about -30% to -49%; note: % is set by controls: 0 for no effect and ±100 for the full control effect
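THP-1 cells pretreated 1 hr with compounds (up to 57.5 uM final), then stimulated with LPS (250 ng/mL final) plus ATP (1.25 mM final); secreted IL-1B measured by AlphaLISA after 16 hr, decreased signal indicating inhibition.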
DT40 TDP1 CPT: qHTS for Inhibitors of human tyrosyl-DNA phosphodiesterase 1 (TDP1): qHTS in cells in presence of CPT | 420,000 compounds, 12% hits | AID 686979, 2013 | Potency, µM (highest dose often 46.2 µM), inactives show at the highest dose activity change, negative = growth inhibition, actives largely listed as inhibitors | chicken DT40 Tdp1-/-;hTDP1 cells + 20 nM CPT, ATP luminescence, 48 h; note: potency is the fitted concentration of half-maximal effect; % is set by controls: 0 for no effect and ±100 for the full control effect; nearly all actives have a fitted effect of over 55% in size
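Chicken DT40 Tdp1-/- cells complemented with human TDP1, 400 cells/well, exposed to compounds plus 20 nM camptothecin for at least 48 h at 37 C; viability read as ATP content by CellTiter-Glo luminescence.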
TDP1 block: qHTS Assay for Inhibitors of Tyrosyl-DNA Phosphodiesterase (TDP1) | recombinant TDP1, AlphaScreen DNA substrate cleavage | 350,000 compounds, 0.28% hits | Potency, µM (doses to about 130 µM), for the others: top-dose activity change, negative = inhibition, actives largely listed as inhibitors; note: potency is the fitted concentration of half-maximal effect; % is set by controls: 0 for no effect and ±100 for the full control effect; nearly all actives have a fitted effect of over 40% in size
Target sequence (Q9NUW8 whole entry, looked up): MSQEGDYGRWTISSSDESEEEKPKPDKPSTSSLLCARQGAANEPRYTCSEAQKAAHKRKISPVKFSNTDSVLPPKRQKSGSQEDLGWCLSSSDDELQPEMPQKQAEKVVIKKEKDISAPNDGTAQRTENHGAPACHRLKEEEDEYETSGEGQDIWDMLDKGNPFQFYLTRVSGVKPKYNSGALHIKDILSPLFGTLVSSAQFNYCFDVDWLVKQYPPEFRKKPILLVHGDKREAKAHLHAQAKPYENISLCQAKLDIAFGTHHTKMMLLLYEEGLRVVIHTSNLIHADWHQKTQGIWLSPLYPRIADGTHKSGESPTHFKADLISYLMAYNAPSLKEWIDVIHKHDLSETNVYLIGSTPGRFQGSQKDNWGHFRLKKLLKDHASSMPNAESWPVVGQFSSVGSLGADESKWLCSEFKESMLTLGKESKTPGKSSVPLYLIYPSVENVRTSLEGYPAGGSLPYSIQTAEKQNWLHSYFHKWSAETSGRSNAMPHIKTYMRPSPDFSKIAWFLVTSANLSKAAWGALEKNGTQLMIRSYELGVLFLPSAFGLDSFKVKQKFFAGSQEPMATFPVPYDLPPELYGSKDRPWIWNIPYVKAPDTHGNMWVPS
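AlphaScreen read-out: signal falls as enzyme removes the 3' tyrosine-FITC from a 5'-biotinylated DNA oligo (15 nM, 5 min, RT). Enzyme was E. coli-made recombinant Tdp1 at 1 nM, exposed to compound for 15 min beforehand; beads 10 ug/ml, 10 min.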
DT40 TDP1 no CPT: qHTS for Inhibitors of human tyrosyl-DNA phosphodiesterase 1 (TDP1): qHTS in cells in absence of CPT; 420,000 compounds, 15% hits; Potency, µM (highest dose often 46.2 µM), for inactives: at the top dose activity change, negative = growth inhibition, actives largely listed as inhibitors; DT40 Tdp1-/- hTDP1 cells, no CPT, ATP luminescence, 48 h; note: potency is the fitted concentration of half-maximal effect; % is set by controls: 0 for no effect and ±100 for the full control effect; nearly all actives have a fitted effect of over 55% in size
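Cells were dispensed at 400 per well, compounds added by pin tool, plates incubated ≥48 hr at 37 °C, then CellTiter-Glo added for 30 min at room temperature before luminescence reading. Line: DT40 Tdp1-/- complemented with hTDP1; camptothecin omitted.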
TGFb inhibitor: qHTS for Inhibitors of TGF-b; 410,000 compounds, 1.2% hits; HepG2 CAGA-GFP TGF-b/SMAD3 reporter, GFP fluorescence, 18 h; TGF-beta stimulated, 500 pg/mL final; Potency, µM (series often up to 46.1 µM), for inactives: at the highest dose activity, negative = inhibition, usual class: inhibitors; note: potency is the fitted concentration of half-maximal effect; % is set by controls: 0 for no effect and ±100 for the full control effect; nearly all actives have a fitted effect of over 65% in size
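HEPG2 CAGA-GFP reporter cells (1000/well, DMEM with 1% FBS) received compounds, then recombinant TGF-beta at 500 pg/mL final for 18 hours at 37 degrees C. Per-cell GFP summed per well was normalised to unstimulated and stimulated DMSO controls before curve fitting.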
HepG2 viability: qHTS for Inhibitors of TGF-b: Cytotox Counterscreen; 410,000 compounds, 0.76% hits; Potency, µM (top dose mostly 46.1 µM), inactives show at the highest dose activity change, negative = cytotoxicity, hits mostly cytotoxic; HepG2 CAGA-GFP viability, ATP luminescence, 18 h; note: potency is the fitted concentration of half-maximal effect
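CellTiter-Glo luminescence gave cytotoxicity after 18 hours at 37 degrees C. The cells were HepG2 CAGA-GFP in 1% FBS DMEM, stimulated with 500 pg/mL TGF-beta after compound addition. %Activity was normalised to no-cell wells (complete cell-killing) and DMSO (no toxicity), and curves were fitted and classified.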
Numbers without * were called inactive; [ ] = another dose, or the depositor's remark. Unless noted, calls come from the whole dose curve; as a rule, active = well fitted curve in the direction sought with a large enough effect; inconclusive = small, poorly fitted or top-dose-only effect, or another doubt; inactive = no such curve, though single readings can be large; an effect the other way counts as inactive or inconclusive.

Cn1ncc([N+](=O)[O-])c1C(=O)Nc1ccc(-c2nc3ccccc3[nH]2)cc1 was read as IL-1B inflam inh -13.6, DT40 TDP1 CPT inconclusive, TDP1 block 3.1%, DT40 TDP1 no CPT 18.4µM*, TGFb inhibitor 26.8% and HepG2 viability -19.7%.
`CCN(CC)CCNC(=O)c1ccc2nc(CCc3ccccc3)oc2c1` gave DT40 TDP1 CPT inconclusive, TDP1 block 5.3%, DT40 TDP1 no CPT inconclusive, TGFb inhibitor 23.8% and HepG2 viability -5.1%.
CC(Oc1cccc(Cl)c1)C(=O)Nc1cc(S(=O)(=O)N2CCOCC2)ccc1N1CCCCC1 (configuration not stated) was read as IL-1B inflam inh 25.3, DT40 TDP1 CPT inconclusive, TDP1 block -5.7%, DT40 TDP1 no CPT 20.6µM*, TGFb inhibitor inconclusive and HepG2 viability 6.1%.
COc1ccc(-c2cnnn2-c2ccc(NC(=O)c3c(F)cccc3F)cc2)cc1 was read as DT40 TDP1 CPT 11.6µM*, TDP1 block 7.8%, DT40 TDP1 no CPT 25.9µM*, TGFb inhibitor inconclusive and HepG2 viability -4.8%.
For Cc1ccc(NC(=O)c2cc3c(-c4ccccc4)nn(-c4ccccc4)c3s2)cc1 the results were TDP1 block 6.3%, TGFb inhibitor 3.8% and HepG2 viability 7.2%.
Screening O=C(COC(=O)/C=C/c1ccco1)Nc1cccc([N+](=O)[O-])c1 returned IL-1B inflam inh 0.0, DT40 TDP1 CPT -6.9%, TDP1 block -6.9%, DT40 TDP1 no CPT -12.1%, TGFb inhibitor -9.3% and HepG2 viability -15.7%.
CCOc1ccccc1OCC(=O)Nc1ccc(S(=O)(=O)N(C)C)cc1 was read as IL-1B inflam inh 14.0, DT40 TDP1 CPT -12.7%, TDP1 block 4.2%, DT40 TDP1 no CPT -15.0%, TGFb inhibitor -13.9% and HepG2 viability 0.5%.
For Cc1cccc(OCC(=O)N2CCN(c3nnc(-c4ccccc4)c4ccccc34)CC2)c1 the results were IL-1B inflam inh -21.6, DT40 TDP1 CPT inconclusive, TDP1 block 0.0%, DT40 TDP1 no CPT 18.4µM*, TGFb inhibitor inconclusive and HepG2 viability -24.8%.
Screening CC1CCCN(C(=O)CN2C(=O)NC(C)(c3ccc4ccccc4c3)C2=O)C1 (configuration not stated) returned IL-1B inflam inh -4.0, DT40 TDP1 CPT inconclusive, TDP1 block 0.5%, DT40 TDP1 no CPT inconclusive, TGFb inhibitor 17.4% and HepG2 viability 5.3%.
For COc1cccc(-c2cncnc2Nc2ccc(F)cc2)c1 the results were DT40 TDP1 CPT -27.0% and DT40 TDP1 no CPT -7.8%.
`CCCC(=O)N1CCN(c2ccc(NC(=O)c3cccs3)cc2)CC1` gave IL-1B inflam inh -14.0, DT40 TDP1 CPT -7.4%, TDP1 block 2.6%, DT40 TDP1 no CPT inconclusive, TGFb inhibitor 2.7% and HepG2 viability 2.7%.
O=C(NCCc1ccccc1)C1CCN(Cc2cccc3ccccc23)CC1 was read as IL-1B inflam inh -51.1*, DT40 TDP1 CPT inconclusive, TDP1 block 2.2%, DT40 TDP1 no CPT inconclusive, TGFb inhibitor -3.6% and HepG2 viability 4.4%.
For CC(C)[C@H](NC(=O)NC1CCN(Cc2ccccc2)CC1)C(=O)O the results were IL-1B inflam inh 1.1, DT40 TDP1 CPT -15.0%, TDP1 block 3.8%, DT40 TDP1 no CPT -16.4%, TGFb inhibitor -15.2% and HepG2 viability -5.5%.
For O=C(Cc1ccccc1)NNC(=O)Nc1ccc(Cl)c(Cl)c1 the results were IL-1B inflam inh 0.0, DT40 TDP1 CPT 16.4µM*, TDP1 block -4.6%, DT40 TDP1 no CPT 20.6µM*, TGFb inhibitor 0.0% and HepG2 viability -20.9%.
`Cc1nc(Nc2ccc(F)cc2)[nH]c(=O)c1CCC(C)C` gave IL-1B inflam inh -8.1, DT40 TDP1 CPT inconclusive, TDP1 block 2.4%, DT40 TDP1 no CPT inconclusive, TGFb inhibitor inconclusive and HepG2 viability -55.7%.
For O=C(CC(Sc1ccc(Br)cc1)C(=O)O)c1ccc(F)cc1 (configuration not stated) the results were IL-1B inflam inh -92.4*, DT40 TDP1 CPT 9.2µM*, DT40 TDP1 no CPT 4.61µM*, TGFb inhibitor -26.2% and HepG2 viability -17.9%.
CCOC(=O)CCN1C(=O)[C@H]2[C@H]3[C@H](O)[C@H](O)C/C(=N/OC[C@@H](O)COCc4ccco4)[C@@H]3CC[C@@H]2C1=O was read as TDP1 block 4.8%[21 µM].
`CCC(C)(C)C1CCC(NC(=O)c2ccc(S(=O)(=O)N3CCOCC3)cc2)CC1` (configuration not stated) gave IL-1B inflam inh -1.8, DT40 TDP1 CPT 14.6µM*, TDP1 block -3.3%[56.1 µM], DT40 TDP1 no CPT 23.1µM*, TGFb inhibitor -8.0% and HepG2 viability -8.8%.
For CSc1ccc(C2C(C#N)=C(N)N(c3ccccc3)C3=C2C(=O)CCC3)cc1 (configuration not stated) the results were IL-1B inflam inh -6.0, DT40 TDP1 CPT -13.3%, TDP1 block 7.0%, DT40 TDP1 no CPT -27.9%, TGFb inhibitor 24.3% and HepG2 viability -2.8%.
Screening CC1=C(C(N)=O)C(c2ccccc2)n2nc(-c3ccncc3)nc2N1 (configuration not stated) returned IL-1B inflam inh 6.0, DT40 TDP1 CPT -5.5%, TDP1 block -3.9%, DT40 TDP1 no CPT -5.9%, TGFb inhibitor 3.1% and HepG2 viability -3.9%.
CCN(C(=O)/C=C/c1ccccc1)C1CCCCC1 was read as IL-1B inflam inh inconclusive, DT40 TDP1 CPT -0.8%, DT40 TDP1 no CPT inconclusive, TGFb inhibitor 7.4% and HepG2 viability 6.5%.
`CCOC(=O)c1c(NC(=O)Cc2ccccc2)sc2c1CCN(C)C2` gave IL-1B inflam inh inconclusive, DT40 TDP1 CPT inconclusive, DT40 TDP1 no CPT 13µM*, TGFb inhibitor 5.7% and HepG2 viability -26.8%.
CCS(=O)(=O)N1CCC(C(=O)NCCc2ccccc2)CC1 was read as IL-1B inflam inh 5.0, DT40 TDP1 CPT 1.2%, TDP1 block -1.5%, DT40 TDP1 no CPT -4.5%, TGFb inhibitor 1.6% and HepG2 viability 1.8%.
